Experimental findings from publication PMC7862700, “An all-to-all approach to the identification of sequence-specific readers for epigenetic DNA modifications on cytosine” are described below.

Assay in all cases: DAPPL (digital affinity profiling via proximity ligation, sequencing); 10 mM Tris-HCl pH 7.5, 50 mM NaCl, 1 mM DTT, 4% glycerol, room temperature, 30 min; GST-TFs on glutathione beads, 16-mer random dsDNA library, 0.1% formaldehyde crosslink after washing; high values mean tight binding
The target in one test is T1, FLI1 (Homo sapiens, UniProt Q01543 1-452).
T1 sequence: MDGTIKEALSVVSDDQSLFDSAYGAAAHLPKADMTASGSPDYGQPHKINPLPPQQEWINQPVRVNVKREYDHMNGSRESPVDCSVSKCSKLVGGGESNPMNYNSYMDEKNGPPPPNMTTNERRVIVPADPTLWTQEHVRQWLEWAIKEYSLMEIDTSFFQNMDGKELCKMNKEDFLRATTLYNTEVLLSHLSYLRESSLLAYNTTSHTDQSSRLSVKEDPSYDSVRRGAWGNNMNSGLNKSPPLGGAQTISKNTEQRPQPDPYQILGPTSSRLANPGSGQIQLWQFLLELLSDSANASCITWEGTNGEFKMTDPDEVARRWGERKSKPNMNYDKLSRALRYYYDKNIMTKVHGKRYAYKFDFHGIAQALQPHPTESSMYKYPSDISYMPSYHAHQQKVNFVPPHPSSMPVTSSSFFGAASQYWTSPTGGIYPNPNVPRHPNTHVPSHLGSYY
The conditions noted are these: protein: recombinant; tags: N-terminal GST; dsDNA, one strand shown. A digest of the protocol:
(§1)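 Binding signal is defined as a hexamer's read frequency for one factor over its frequency for the tag-only sample. To obtain reads, GST-fused human transcription factors were expressed in yeast, captured on glutathione beads, barcoded with DNA and pooled with that sample. Pools met 200 nmole of a 16-mer random double-stranded DNA library in Tris/NaCl/DTT/glycerol buffer for 30 min at room temperature before washing, 0.1% formaldehyde crosslinking, proximity ligation (BsaI/T4 ligase, 1 h, 37 °C), PCR and Illumina NextSeq500 sequencing.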

For the next test, the target named is T2, ELK1 (Homo sapiens, UniProt P19419 1-428).
T2 sequence: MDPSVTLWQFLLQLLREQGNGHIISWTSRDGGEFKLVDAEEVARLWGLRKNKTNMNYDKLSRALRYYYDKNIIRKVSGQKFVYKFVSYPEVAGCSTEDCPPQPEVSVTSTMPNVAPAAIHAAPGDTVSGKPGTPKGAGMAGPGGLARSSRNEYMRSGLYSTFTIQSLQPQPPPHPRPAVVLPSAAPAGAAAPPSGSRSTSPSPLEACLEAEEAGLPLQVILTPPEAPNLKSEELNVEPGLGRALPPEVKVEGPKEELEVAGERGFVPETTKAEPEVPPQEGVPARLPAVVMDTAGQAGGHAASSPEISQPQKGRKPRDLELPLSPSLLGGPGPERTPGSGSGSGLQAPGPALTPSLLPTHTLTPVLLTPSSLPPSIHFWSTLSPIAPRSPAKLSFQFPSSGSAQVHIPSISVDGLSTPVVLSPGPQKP
The conditions noted are these: protein: recombinant; tags: N-terminal GST; dsDNA, one strand shown. A digest of the protocol: as §1

Another test addresses T3, GABPA (Homo sapiens, UniProt Q06546 1-454).
T3 sequence: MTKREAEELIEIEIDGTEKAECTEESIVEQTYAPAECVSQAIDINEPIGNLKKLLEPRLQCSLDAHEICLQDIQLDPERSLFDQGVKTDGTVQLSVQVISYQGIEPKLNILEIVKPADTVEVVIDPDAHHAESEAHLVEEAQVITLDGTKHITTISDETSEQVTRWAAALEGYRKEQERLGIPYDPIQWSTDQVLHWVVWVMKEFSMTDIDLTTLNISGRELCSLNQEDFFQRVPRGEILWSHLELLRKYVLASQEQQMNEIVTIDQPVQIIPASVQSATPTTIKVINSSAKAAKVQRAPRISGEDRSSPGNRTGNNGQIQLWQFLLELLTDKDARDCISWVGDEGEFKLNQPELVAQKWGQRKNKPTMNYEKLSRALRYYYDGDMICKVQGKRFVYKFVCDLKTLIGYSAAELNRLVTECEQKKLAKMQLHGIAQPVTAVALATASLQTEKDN
The conditions noted are these: protein: recombinant; tags: N-terminal GST; dsDNA, one strand shown. A digest of the protocol: as §1

The target of another test is T4, ERG (Homo sapiens, UniProt P11308 1-479).
T4 sequence: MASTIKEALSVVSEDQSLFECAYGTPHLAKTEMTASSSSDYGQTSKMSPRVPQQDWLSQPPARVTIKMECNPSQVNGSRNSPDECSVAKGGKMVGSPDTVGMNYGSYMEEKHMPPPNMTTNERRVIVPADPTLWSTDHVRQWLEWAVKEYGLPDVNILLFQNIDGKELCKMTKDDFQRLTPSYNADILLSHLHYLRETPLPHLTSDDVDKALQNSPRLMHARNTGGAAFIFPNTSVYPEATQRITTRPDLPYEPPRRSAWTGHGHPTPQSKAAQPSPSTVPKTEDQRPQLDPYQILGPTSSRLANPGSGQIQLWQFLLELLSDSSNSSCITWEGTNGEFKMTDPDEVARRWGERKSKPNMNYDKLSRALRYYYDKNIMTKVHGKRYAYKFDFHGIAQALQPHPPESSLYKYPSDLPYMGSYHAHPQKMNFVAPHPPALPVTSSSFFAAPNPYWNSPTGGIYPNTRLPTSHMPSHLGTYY
The conditions noted are these: protein: recombinant; tags: N-terminal GST; dsDNA, one strand shown. A digest of the protocol: as §1

In another test the target is ELF1 (Homo sapiens, UniProt P32519 1-619). The conditions noted are these: protein: recombinant; tags: N-terminal GST; dsDNA, one strand shown. In short, it runs like this:
as §1

For a further test, the target named is T5, EHF (Homo sapiens, UniProt Q9NZC4 1-300).
T5 sequence: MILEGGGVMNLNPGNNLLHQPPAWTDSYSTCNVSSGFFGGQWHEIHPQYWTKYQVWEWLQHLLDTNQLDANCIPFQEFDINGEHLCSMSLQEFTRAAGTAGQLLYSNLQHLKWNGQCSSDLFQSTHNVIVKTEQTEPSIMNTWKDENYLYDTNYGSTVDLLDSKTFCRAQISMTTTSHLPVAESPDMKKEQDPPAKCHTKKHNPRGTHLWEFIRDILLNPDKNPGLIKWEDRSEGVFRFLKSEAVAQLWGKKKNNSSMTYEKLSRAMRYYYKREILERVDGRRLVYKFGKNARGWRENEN
Particulars: protein: recombinant; tags: N-terminal GST; dsDNA, one strand shown. In short, it runs like this: as §1

Another test concerns the target SPI1 (Homo sapiens, UniProt P17947 1-270). The conditions noted are these: protein: recombinant; tags: N-terminal GST; dsDNA, one strand shown. In short, it runs like this:
as §1

In the next test the target is SPIB (Homo sapiens, UniProt Q01892 1-262). Particulars: protein: recombinant; tags: N-terminal GST; dsDNA, one strand shown. In short, it runs like this: as §1
Sequence of SPIB (Q01892 whole entry): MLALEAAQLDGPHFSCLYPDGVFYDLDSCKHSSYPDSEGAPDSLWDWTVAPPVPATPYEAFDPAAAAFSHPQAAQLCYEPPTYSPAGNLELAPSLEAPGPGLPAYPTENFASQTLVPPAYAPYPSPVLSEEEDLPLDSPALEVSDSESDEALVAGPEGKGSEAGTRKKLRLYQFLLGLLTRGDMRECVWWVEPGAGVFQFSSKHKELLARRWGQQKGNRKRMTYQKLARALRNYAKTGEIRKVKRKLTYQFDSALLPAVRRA
A further test addresses T6, ELK3 (Homo sapiens, UniProt P41970 1-407).
T6 sequence: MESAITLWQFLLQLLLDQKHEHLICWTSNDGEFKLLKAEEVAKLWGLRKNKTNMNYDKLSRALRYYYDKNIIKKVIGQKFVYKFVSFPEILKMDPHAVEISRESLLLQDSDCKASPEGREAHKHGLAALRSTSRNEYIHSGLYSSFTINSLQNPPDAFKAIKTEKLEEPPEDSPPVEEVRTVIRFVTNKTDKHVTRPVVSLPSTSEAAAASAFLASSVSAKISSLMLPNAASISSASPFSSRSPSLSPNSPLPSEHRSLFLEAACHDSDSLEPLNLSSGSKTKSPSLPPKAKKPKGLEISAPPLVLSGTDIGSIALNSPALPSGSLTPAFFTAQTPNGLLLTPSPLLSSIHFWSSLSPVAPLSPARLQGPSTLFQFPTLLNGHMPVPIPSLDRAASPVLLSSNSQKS
The conditions noted are these: protein: recombinant; tags: N-terminal GST; dsDNA, one strand shown. A digest of the protocol:
as §1

In a further test the target is ETV5 (Homo sapiens, UniProt P41161 1-510). The conditions noted are these: protein: recombinant; tags: N-terminal GST; dsDNA, one strand shown. A digest of the protocol: as §1
Sequence of ETV5 (P41161 whole entry): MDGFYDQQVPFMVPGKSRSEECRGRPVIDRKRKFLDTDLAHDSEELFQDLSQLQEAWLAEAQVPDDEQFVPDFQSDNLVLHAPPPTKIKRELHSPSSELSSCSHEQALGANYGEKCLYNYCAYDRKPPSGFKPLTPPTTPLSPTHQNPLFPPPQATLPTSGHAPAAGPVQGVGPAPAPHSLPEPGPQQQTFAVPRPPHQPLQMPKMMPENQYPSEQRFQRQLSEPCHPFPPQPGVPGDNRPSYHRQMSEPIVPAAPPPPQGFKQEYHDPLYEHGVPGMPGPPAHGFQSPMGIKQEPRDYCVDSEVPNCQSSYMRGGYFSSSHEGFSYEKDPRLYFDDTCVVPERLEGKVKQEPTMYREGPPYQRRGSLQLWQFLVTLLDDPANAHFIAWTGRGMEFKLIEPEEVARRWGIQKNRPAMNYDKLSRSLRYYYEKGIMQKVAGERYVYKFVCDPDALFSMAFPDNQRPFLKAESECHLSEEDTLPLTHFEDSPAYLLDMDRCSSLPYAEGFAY
A further test deals with HSF1 (Homo sapiens, UniProt Q00613 1-529). The conditions noted are these: protein: recombinant; tags: N-terminal GST; chain copies: 3; dsDNA, one strand shown. A digest of the protocol: as §1
Sequence of HSF1 (Q00613 whole entry): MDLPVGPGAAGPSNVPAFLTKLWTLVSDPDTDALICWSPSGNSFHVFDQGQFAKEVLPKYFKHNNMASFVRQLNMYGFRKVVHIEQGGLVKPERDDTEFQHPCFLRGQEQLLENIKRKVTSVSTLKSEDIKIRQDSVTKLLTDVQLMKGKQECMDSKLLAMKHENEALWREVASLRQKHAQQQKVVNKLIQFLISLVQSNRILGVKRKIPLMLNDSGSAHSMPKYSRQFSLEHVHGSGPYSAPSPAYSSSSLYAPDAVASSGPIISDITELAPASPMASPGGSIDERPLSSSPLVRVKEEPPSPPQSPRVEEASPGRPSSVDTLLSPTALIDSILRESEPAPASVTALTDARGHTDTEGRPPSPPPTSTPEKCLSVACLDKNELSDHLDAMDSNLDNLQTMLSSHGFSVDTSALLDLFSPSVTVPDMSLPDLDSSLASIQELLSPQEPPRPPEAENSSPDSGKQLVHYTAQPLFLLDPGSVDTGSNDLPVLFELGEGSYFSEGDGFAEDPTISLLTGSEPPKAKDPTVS
In a further test the target is T7, SPIC (Homo sapiens, UniProt Q8N5J4 1-248).
T7 sequence: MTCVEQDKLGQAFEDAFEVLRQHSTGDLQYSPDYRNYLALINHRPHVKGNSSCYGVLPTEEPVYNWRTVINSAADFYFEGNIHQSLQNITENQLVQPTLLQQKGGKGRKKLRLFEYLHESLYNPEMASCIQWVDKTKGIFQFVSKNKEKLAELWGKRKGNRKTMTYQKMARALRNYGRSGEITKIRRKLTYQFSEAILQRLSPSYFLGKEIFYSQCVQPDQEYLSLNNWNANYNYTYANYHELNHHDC
Particulars: protein: recombinant; tags: N-terminal GST; dsDNA, one strand shown. In short, it runs like this:
as §1

A further test concerns the target T8, ETV2 (Homo sapiens, UniProt O00321 1-342).
T8 sequence: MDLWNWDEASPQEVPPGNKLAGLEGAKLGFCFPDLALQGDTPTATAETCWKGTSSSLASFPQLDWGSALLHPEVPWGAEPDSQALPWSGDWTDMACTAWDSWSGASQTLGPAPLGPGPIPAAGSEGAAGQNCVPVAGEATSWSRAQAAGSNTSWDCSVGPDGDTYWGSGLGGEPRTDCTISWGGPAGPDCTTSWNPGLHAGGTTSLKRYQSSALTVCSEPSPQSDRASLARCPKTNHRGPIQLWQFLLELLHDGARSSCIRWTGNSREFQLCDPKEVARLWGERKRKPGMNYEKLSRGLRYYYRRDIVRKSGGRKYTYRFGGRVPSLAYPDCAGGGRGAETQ
Particulars: protein: recombinant; tags: N-terminal GST; dsDNA, one strand shown. A digest of the protocol: as §1

Another test addresses CRX (Homo sapiens, UniProt O43186 1-299). The conditions noted are these: protein: recombinant; tags: N-terminal GST; dsDNA, one strand shown. In short, it runs like this: as §1
The target of a further test is ELF4 (Homo sapiens, UniProt Q99607 1-663). Particulars: protein: recombinant; tags: N-terminal GST; dsDNA, one strand shown. A digest of the protocol:
as §1

In a further test the target is T9, ELK4 (Homo sapiens, UniProt P28324-2 1-405).
T9 sequence: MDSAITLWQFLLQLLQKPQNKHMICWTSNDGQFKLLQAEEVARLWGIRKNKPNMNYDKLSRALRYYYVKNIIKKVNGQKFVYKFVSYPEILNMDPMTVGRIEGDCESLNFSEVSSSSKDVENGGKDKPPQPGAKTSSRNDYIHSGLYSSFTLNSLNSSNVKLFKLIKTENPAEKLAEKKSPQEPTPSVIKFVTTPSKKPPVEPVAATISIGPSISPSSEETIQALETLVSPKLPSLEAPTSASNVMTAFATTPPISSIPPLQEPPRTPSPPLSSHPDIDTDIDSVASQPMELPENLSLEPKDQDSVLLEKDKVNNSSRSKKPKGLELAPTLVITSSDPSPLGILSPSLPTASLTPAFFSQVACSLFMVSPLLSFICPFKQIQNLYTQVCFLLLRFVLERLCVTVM
The conditions noted are these: protein: recombinant; tags: N-terminal GST; dsDNA, one strand shown. In short, it runs like this:
as §1

In another test the target is T10, ELF3 (Homo sapiens, UniProt P78545 1-371).
T10 sequence: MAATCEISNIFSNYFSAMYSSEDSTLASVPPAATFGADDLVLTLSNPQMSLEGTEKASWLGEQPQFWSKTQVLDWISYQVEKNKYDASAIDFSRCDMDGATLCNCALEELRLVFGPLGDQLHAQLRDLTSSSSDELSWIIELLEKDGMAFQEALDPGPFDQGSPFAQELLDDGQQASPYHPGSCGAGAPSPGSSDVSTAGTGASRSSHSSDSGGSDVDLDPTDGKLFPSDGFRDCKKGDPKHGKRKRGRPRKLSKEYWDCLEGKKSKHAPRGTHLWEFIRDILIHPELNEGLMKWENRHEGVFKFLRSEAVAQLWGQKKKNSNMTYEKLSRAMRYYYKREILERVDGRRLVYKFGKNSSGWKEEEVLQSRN
Particulars: protein: recombinant; tags: N-terminal GST; dsDNA, one strand shown. A digest of the protocol:
as §1

The target in another test is ETV1 (Homo sapiens, UniProt P50549 1-477). Particulars: protein: recombinant; tags: N-terminal GST; dsDNA, one strand shown. A digest of the protocol:
as §1

Sequence of ELF1 (P32519 whole entry): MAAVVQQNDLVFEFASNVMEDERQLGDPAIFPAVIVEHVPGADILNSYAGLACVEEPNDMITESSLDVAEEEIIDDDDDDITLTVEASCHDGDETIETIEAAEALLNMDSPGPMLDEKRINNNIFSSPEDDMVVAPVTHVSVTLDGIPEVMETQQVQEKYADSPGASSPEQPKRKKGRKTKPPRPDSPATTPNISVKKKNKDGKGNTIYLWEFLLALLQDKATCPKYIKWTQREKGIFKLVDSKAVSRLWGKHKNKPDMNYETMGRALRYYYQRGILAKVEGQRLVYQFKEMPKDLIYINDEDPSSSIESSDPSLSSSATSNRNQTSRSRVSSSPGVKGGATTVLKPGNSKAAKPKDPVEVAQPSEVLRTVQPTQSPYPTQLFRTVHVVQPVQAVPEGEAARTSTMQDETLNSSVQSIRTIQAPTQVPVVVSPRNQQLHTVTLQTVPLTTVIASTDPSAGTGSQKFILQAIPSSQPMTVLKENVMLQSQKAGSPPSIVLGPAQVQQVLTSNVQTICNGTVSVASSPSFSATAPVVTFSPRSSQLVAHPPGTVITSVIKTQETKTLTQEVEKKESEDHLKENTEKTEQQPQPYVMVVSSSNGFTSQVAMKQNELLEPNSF
Sequence of CRX (O43186 whole entry): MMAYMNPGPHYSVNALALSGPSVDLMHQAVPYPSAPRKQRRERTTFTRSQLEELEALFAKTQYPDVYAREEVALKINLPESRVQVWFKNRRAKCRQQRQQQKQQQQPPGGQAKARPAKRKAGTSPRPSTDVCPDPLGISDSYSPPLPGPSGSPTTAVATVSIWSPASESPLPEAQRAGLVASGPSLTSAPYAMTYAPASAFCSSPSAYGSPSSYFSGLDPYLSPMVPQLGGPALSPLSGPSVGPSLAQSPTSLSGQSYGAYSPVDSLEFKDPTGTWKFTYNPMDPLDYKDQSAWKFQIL
Sequence of ELF4 (Q99607 whole entry): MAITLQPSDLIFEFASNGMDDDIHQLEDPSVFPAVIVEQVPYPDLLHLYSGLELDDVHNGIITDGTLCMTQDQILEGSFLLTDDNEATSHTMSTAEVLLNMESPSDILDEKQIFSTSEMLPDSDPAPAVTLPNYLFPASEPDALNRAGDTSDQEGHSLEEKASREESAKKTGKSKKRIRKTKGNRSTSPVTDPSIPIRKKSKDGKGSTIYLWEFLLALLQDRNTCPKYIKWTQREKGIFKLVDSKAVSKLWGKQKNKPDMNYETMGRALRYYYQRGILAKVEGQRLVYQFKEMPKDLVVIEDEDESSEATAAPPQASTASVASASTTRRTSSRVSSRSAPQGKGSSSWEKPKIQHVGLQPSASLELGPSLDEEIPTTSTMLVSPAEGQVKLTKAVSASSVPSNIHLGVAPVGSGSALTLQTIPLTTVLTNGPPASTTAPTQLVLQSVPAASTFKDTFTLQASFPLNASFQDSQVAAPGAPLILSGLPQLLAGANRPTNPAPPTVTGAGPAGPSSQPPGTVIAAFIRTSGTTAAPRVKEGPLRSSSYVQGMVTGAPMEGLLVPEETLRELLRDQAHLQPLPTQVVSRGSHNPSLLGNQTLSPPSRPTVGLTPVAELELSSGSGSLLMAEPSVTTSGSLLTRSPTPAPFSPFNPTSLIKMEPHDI
Sequence of ETV1 (P50549 whole entry): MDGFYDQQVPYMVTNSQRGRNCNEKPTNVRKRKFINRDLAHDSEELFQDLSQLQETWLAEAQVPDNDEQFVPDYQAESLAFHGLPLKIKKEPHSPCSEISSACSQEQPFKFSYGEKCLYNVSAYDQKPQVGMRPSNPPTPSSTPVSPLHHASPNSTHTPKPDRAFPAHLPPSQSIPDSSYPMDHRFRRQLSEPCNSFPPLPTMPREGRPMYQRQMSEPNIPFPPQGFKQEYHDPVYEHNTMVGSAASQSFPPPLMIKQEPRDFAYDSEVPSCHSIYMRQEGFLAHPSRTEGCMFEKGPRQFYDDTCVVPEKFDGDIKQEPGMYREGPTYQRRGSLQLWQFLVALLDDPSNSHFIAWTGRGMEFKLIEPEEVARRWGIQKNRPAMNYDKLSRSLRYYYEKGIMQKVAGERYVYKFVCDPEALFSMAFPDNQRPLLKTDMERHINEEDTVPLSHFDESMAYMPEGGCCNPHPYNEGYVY

In the case of TACTAG, the binding signal is 1.09 fold enrichment (6-mer frequency, TF over GST control) with FLI1; 1.09 fold enrichment (6-mer frequency, TF over GST control) with ELK1; 1.07 fold enrichment (6-mer frequency, TF over GST control) with GABPA; 1.06 fold enrichment (6-mer frequency, TF over GST control) with ERG; 1.11 fold enrichment (6-mer frequency, TF over GST control) with ELF1; 1.09 fold enrichment (6-mer frequency, TF over GST control) with EHF. The binding signal with SPI1 was 1 fold enrichment (6-mer frequency, TF over GST control); in the test with SPIB, 1 fold enrichment (6-mer frequency, TF over GST control); with ELK3 it was 1.05 fold enrichment (6-mer frequency, TF over GST control); with ETV5, 1.05 fold enrichment (6-mer frequency, TF over GST control); with HSF1, 1.81 fold enrichment (6-mer frequency, TF over GST control); with SPIC, 1.02 fold enrichment (6-mer frequency, TF over GST control). In addition, the binding signal with ETV2 is 1.17 fold enrichment (6-mer frequency, TF over GST control); with CRX, 1.3 fold enrichment (6-mer frequency, TF over GST control).

Take AGGTAT: the binding signal with FLI1 was 1.06 fold enrichment (6-mer frequency, TF over GST control); in the test with ELK1 it was 1.06 fold enrichment (6-mer frequency, TF over GST control); with GABPA it was 1.07 fold enrichment (6-mer frequency, TF over GST control); with ERG, 1.04 fold enrichment (6-mer frequency, TF over GST control); with ELF1, 1.04 fold enrichment (6-mer frequency, TF over GST control); with SPI1, 1.04 fold enrichment (6-mer frequency, TF over GST control). Also, the binding signal with SPIB was 1 fold enrichment (6-mer frequency, TF over GST control); in the test with ETV5, 1.02 fold enrichment (6-mer frequency, TF over GST control); with HSF1 it was 1.07 fold enrichment (6-mer frequency, TF over GST control); with ELF4, 1.02 fold enrichment (6-mer frequency, TF over GST control); in the test with ELK4 it was 1.03 fold enrichment (6-mer frequency, TF over GST control); with ETV2, 1.03 fold enrichment (6-mer frequency, TF over GST control). The binding signal with ELF3 was 1.12 fold enrichment (6-mer frequency, TF over GST control); in the test with CRX, 1.05 fold enrichment (6-mer frequency, TF over GST control); with ETV1, 1.02 fold enrichment (6-mer frequency, TF over GST control).
